Shown are actives, neighbours in structure and some others; about 7.5% of the full set was active somewhere.
VP16 counter = Gal4-VP16 reporter inhibition counter-screen | Drosophila S2 Gal4-VP16 UAS-luciferase, luminescence, 20 h | Potency, µM (titrated, usually from 53.6 µM), usual class: inhibitors | 310,000 compounds, 3.5% hits | AID 2546;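 further: Gal4-VP16 expression switched on by copper sulfate through the metallothionein promoter; nearly all actives have a fitted effect of over 50% in size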
ELG1 DNA repair = blocks ELG1-dependent DNA repair in HEK293T cells. Potency, µM (highest dose often 46.1 µM), usual class: inhibitors. 330,000 compounds, 2.3% hits. HEK293T ELG1-luciferase reporter, luminescence, 16 h; DNA damage induced by 5-fluorouridine; further: nearly all actives have a fitted effect of over 55% in size
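Quantitative HTS, concentration-response format. 2,000 cells/well co-treated with 5-fluorouridine and compound, 16 hr in 5% CO2 at 37 °C; ONE-Glo luminescence read after 30 min.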
B2AR arrestin = recruits beta-arrestin to the human beta2-adrenergic receptor. 330,000 compounds, 0.02% hits. beta-arrestin recruitment to beta2AR, cell-based reporter. P07550. AID 492947. Potency, µM (doses to about 46.1 µM), usual class: activators; further: nearly all actives have a fitted effect of over 65% in size
Target sequence (P07550 whole entry, looked up): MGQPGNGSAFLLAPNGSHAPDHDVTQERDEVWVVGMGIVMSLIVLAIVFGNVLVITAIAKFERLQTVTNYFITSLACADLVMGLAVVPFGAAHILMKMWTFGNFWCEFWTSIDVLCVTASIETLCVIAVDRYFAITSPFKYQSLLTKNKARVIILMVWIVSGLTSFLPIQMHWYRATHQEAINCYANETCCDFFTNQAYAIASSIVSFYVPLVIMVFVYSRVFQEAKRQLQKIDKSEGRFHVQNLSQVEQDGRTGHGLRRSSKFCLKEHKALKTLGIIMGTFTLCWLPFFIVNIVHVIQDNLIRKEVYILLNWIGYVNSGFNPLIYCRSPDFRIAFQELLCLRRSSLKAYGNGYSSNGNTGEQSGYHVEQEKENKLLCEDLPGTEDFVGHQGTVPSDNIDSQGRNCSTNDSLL
TSHR antagonist = human thyrotropin receptor antagonism; 330,000 compounds, 0.2% hits; AID 504810; TSHR-expressing cells, TSH-stimulated cAMP HTRF, 2 h; hits give low values; activity change, negative = inhibition, % at 11.5 µM; P16473;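 active means activity change below a set negative limit, meaning inhibition stronger than a set level, cut at about -70% in these data; inconclusive means activity change between two set negative limits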
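TSHR-expressing cells were treated with compounds, then stimulated with TSH at EC80 (4nM final) for 2 hours at 37 deg C. Cellular cAMP was measured by HTRF competition between lysate cAMP and cAMP-d2 for a cryptate-labelled anti-cAMP antibody.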
RORgamma inh = blocks mouse ROR gamma transcriptional activity; P51450; Drosophila S2 Gal4-RORgamma UAS-luciferase reporter, 20 h; Potency, µM (top dose mostly 53.6 µM), usual class: inhibitors; 310,000 compounds, 5.4% hits; further: nearly all actives have a fitted effect of over 60% in size
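In this cell-based reporter format, copper sulfate (700 uM final) drives Gal4–ROR gamma fusion expression from a metallothionein promoter in Drosophila Schneider cells; compounds preincubated 1 hr, reporter read after 20 hr at ambient temperature.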
A number is an active result; – = inactive; ? = inconclusive; · = no result shown; [ ] = dose if it differs, or a comment. Unless noted, the call rests on the fitted dose curve; in most records, active means well fitted curve in the direction sought with a large enough effect; inconclusive means small, poorly fitted or top-dose-only effect, or another doubt; inactive means no such curve, though single readings can be large; an effect the other way counts as inactive or inconclusive.

SMILES	VP16 counter	ELG1 DNA repair	B2AR arrestin	TSHR antagonist	RORgamma inh
COc1cc(OC)c(OC)cc1/C=C1\CC(C)C/C(=C\c2cc(OC)c(OC)cc2OC)C1=O (stereo unspecified)	–	7.3µM	–	–	–
Cc1nc(SCC(=O)NCc2ccco2)nc(C)c1C	–	–	–	–	7.1µM
CNC(=S)NC1CC2CCC(C1)N2Cc1ccccc1 (stereo unspecified)	–	–	–	–	–
O=C(NCc1ccccc1C(F)(F)F)c1cccc2c1C(=O)c1ccc(N3CCOCC3)cc1S2(=O)=O	·	5.2µM	–	–	·
Cc1ccc(/C=N/NC(=O)c2cc(-c3ccccc3)nc3ccccc23)o1	7.08µM	–	–	–	3.98µM
CCCNC(=O)C(=O)N/N=C/c1cccs1	–	?	–	–	–
CN1CCN(c2ncnc3ccc(-c4cccc(C#N)c4)cc23)CC1	–	·	·	·	?
COc1cccc(OC)c1OCCCc1c(C)n[nH]c1C	–	–	–	–	–
O=C(C1=C[C@@H](c2ccc(Br)cc2)C[C@@H](OCc2ccc(CO)cc2)O1)N1CCN(Cc2ccccc2)CC1	–	23µM	–	–	–
CN(C)c1ccc(N=Cc2ccco2)cc1	?	?	–	-74	?
O=C1c2ccccc2C(=O)c2[nH]c(=O)[nH]c21	7.1µM	7.3µM	–	–	4µM
O=C(/C=C/Nc1ccc(F)cc1F)c1cccs1	2.51µM	?	–	–	1.58µM
Cc1ccc(C(=O)NC(=S)N2CCN(c3ccc([N+](=O)[O-])cc3)CC2)cc1	1µM	–	–	–	0.71µM
O=C(O)c1cc(-c2ccc(/C=N/NC(=S)Nc3ccccc3)o2)ccc1Cl	–[10 µM]	?	–	–	11µM
CC1(C)C2CCC1(C)C(Nc1ccccc1)C2 (stereo unspecified)	–	?	–	–	–
Cc1nc(C)c(C(=O)N/N=C/c2cc(Br)ccc2O)s1	7.9µM	?	–	–	3.2µM
CCOC(=O)c1sc2nc(CC(=O)OC)nc(NCc3ccc(F)cc3)c2c1C	–	?	–	–	–
CNC(=S)N/N=C/c1ccccc1Cl	5.62µM	?	–	–	3.98µM
Cc1cccc(NC(=S)NC(=O)c2cc(-c3ccccc3)nc3ccccc23)c1	5.62µM	–	–	–	2µM
Cc1ccc(-n2ncc(N(C)C)c(Cl)c2=O)cc1	?	?	–	–	11µM
COc1cccc(C2=Nn3c(nnc3-c3cccc(OC)c3OC)SC2)c1	–	·	·	·	–
Cc1ccc(C(C(=O)NCCc2ccccc2)N(C(=O)c2csnn2)C2CC2)cc1 (stereo unspecified)	–	–	–	–	–
O=C(C[C@H]1C/C=C\CC[C@@H](Cc2ccc(F)cc2)C(=O)OC[C@H]2CCCN2C1=O)N[C@H](CO)Cc1ccccc1	·	23.1µM	–	–	·
O=S(=O)(c1ccccc1)N1CCC[C@@]2(CCN(Cc3cc(C(F)(F)F)cc(C(F)(F)F)c3)C2)C1	–	·	·	·	–
CCN(CC)S(=O)(=O)c1ccc(N2CCOCC2)c(NC(=O)c2c3c(nc4ccccc24)CCC3)c1	–	13µM	–	–	–
SMILES	VP16 counter	ELG1 DNA repair	B2AR arrestin	TSHR antagonist	RORgamma inh
Cc1ccc(S(=O)(=O)N2CCCC(C(=O)NCCc3ccccc3)C2)cc1 (stereo unspecified)	–	–	–	–	–
CC1=CC2=NC(=O)/C(=C\c3cccn3CCOc3cc(C)cc(C)c3)C(=N)N2O1	?	21µM	–	–	?
COc1ccc(O[C@H]2C=C[C@@H](c3ccccc3)O[C@@H]2CON=C(C)C)cc1	–[10 µM]	·	·	·	–[10 µM]
CCCC(=O)Nc1ccc(C(N)=O)cc1	–	?	–	–	–
Cc1cnc(NC(=O)C2COc3ccccc3O2)s1 (stereo unspecified)	8.91µM	?	–	–	7.08µM
COc1cc(CNC(=O)c2cnc(C)cn2)cc(OC)c1	–	–	–	–	–[1.91 µM]
CCOc1cc(NC(=S)NCCCN2CCOCC2)c(OCC)cc1NC(=O)c1cccc(C)c1	–	–	–	–	–
CN1C(=O)c2cccc3c(S(=O)(=O)Nc4ccccc4F)ccc1c23	–	?	–	–	–
Cc1c(Cl)cccc1NC(=S)N1CCN(Cc2ccc3c(c2)OCO3)CC1	14µM	–	–	–	11µM
Cc1cc(Cl)ccc1NC(=S)NCC(C)C	7.08µM	–	–	–	4.47µM
COc1ccc(-n2c(SCC(=O)Nc3nc(C)cs3)nnc2-c2ccoc2C)cc1	–	23.1µM	–	–	–
O=c1c(O)c(-c2ccc(O)cc2)oc2cc(O)cc(O)c12	–	·	·	·	–
Cc1ccc(/C=C/C(=O)NC(=S)N2CCN(c3ccc(F)cc3)CC2)cc1	–	–	–	–	?
S=C(Nc1ccc(Cl)cc1)c1nc2ccccc2[nH]1	20µM	?	–	–	11µM
Cc1ccccc1OCC(=O)NC(=S)Nc1ccc(N2CCCC2)cc1	8.91µM	–	–	–	8.91µM
O=C(NC(=S)Nc1ccccc1N1CCOCC1)c1cccs1	14µM	–	–	–	6.3µM
CN1/C(=C\P(=O)(N(C)C)N(C)C)C(C)(C)c2ccccc21	7.9µM	–	–	–	–
O=C(NC(=S)NC(c1ccccc1)c1ccncc1)c1ccccc1 (stereo unspecified)	?	18µM	–	–	11µM
CC(C)(C)OC(=O)NCc1ccc(NC(=O)c2nc[nH]c2C(=O)N[C@@H](Cc2ccccc2)C(=O)OC(C)(C)C)cc1	11µM	?	–	–	7.1µM
Cc1ccc(OCCCN2C(=O)C(=O)c3cccc(C)c32)cc1	13µM	–	–	–	7.9µM
CCn1ncc(Cl)c1C(=O)Nc1cc(Cl)ccc1Cl	–	·	·	·	–
O=P(O)(O)OC1[C@H](O)[C@H](OP(=O)(O)O)C(OP(=O)(O)O)[C@H](OP(=O)(O)O)[C@H]1O (stereo partly specified)	–[1.91 µM]	·	·	·	–[1.91 µM]
CSCCC(NS(=O)(=O)c1ccc(C)cc1)C(=O)N1CCN(C(c2ccccc2)c2ccccc2)CC1 (stereo unspecified)	·	–	–	–	·
O=C(NCCCN1CCCC1=O)c1ccc(NS(=O)(=O)c2ccc(F)cc2)cc1	·	–	–	–	·
COc1ccc(-c2cc(C(F)(F)F)nc(-n3cc(Cl)cn3)n2)cc1	?	23.1µM	–	–	?
SMILES	VP16 counter	ELG1 DNA repair	B2AR arrestin	TSHR antagonist	RORgamma inh
Cc1cccc(C)c1Nc1oc(-c2ccccc2)nc1-c1cccc2ccccc12	–	·	·	·	–
COC(=O)NC(CCc1ccccc1)C(C(C)=O)C(=O)OC (stereo unspecified)	–	·	·	·	–
CN(CC(=O)Nc1cccc(F)c1)C(=O)CCC1CCCCC1	·	–	–	–	·
C=CCN1C(=O)C(Cc2ccc(F)cc2)S/C1=N/N=C/c1ccco1 (stereo unspecified)	–	–	–	–	–
CCCCC(=O)NNC(=S)NCc1ccccc1	–	–	–	–	14µM
CCOC(=O)c1c(C)[nH]c(C)c1C(=O)COC(=O)COc1ccc(Cl)c(C)c1	·	–	–	–	·
O=C1/C(=C/c2ccncc2)SC(=S)N1C1CCS(=O)(=O)C1 (stereo unspecified)	?	?	–	–	11.2µM
CCC(=O)Nc1nnc(-c2ccccn2)o1	–	?	–	–	?
CN(C(=O)COC(=O)Cn1c(C(F)(F)F)nc2ccccc21)c1c(N)n(Cc2ccccc2)c(=O)[nH]c1=O	–	?	–	–	–
Oc1ccc(NC(=S)N=Nc2c(O)[nH]c3ccccc23)cc1	–	?	–	–	?
COc1cc(/C=N/NC(=O)CSc2cc(C)c(Br)cc2C)ccc1O	–	16.4µM	–	–	–

High-throughput results as filed in PubChem.
